CYP2C19 activ: activators of human cytochrome P450 2C19 | recombinant CYP2C19, luciferin-H EGE luminescence; active compounds read high; 0 = fully inhibited enzyme, 1 = untreated enzyme | 96,000 tested, under 10 active | P33261 | activation factor at 5 µM;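 active = activation factor of at least 2 at 5 µM in the primary screen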
CYP2C9 inh: blocks human cytochrome P450 2C9; CYP2C9 Supersomes, luciferin-H conversion, luminescence; inhibition, % at 5 µM; 20% of 96,000 active; AID 777;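 active = blocking of liver enzyme CYP2C9 beyond about 50% at 5 µM, limit read from the data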
Target sequence (P11712 whole entry, looked up): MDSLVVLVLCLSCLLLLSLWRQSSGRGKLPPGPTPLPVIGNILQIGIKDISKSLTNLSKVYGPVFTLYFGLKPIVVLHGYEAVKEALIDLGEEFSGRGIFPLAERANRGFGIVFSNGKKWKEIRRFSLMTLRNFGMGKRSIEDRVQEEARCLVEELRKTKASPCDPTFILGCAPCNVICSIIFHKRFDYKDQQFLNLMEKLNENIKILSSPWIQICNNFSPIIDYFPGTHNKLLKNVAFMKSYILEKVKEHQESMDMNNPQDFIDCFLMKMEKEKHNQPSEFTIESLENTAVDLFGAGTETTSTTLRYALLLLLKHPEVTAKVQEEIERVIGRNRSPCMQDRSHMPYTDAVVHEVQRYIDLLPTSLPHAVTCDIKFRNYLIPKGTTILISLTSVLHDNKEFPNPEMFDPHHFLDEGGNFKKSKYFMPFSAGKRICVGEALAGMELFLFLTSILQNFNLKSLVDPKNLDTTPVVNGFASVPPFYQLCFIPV
D1 allo mod: allosterically modulates the human D1 dopamine receptor | P21728 | HEK293 D1, CRE-luciferase, dopamine EC30 potentiation; actives deviate in either direction | 5.9% of 58,000 active | B-score at 10 µM | AID 641;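 active = luminescence count or its row- and column-corrected plate score outside the 99.7% band of the plate's sample wells, on either side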
hDAT+cocaine: changed human dopamine transporter uptake under cocaine IC80; Q01959; LLC-PK1 hDAT cells, [14C]-dopamine uptake with cocaine IC80; actives deviate in either direction; B-score at 10 µM; 1.3% of 110,000 active;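 active = Z score or B-score, a plate-position-corrected score, falls beyond the plate's 99.7% confidence bounds, in either direction; inactive = both scores lie inside the 99.7% bounds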
CYP2C19 inh: human CYP2C19 inhibition; CYP2C19 Supersomes, luciferin-H EGE luminescence, 30 min; inhibition, % at 5 µM; 21% of 96,000 active; AID 778;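 active = CYP2C19 inhibition above a set limit at 5 µM in the primary screen, cut at about 50% in these data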
CYP2C9 act: increases human cytochrome P450 2C9 activity; recombinant CYP2C9, luciferin-H conversion, luminescence; active compounds read high; factor 1 = untreated enzyme, 0 = blocked; activation factor at 5 µM; 1.4% of 96,000 active; AID 1024;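 active = activation factor of 2 or more for CYP2C9 at a 5 µM dose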
Hits are given with their value; 0 = inactive; - = no result shown. An excerpt weighted towards active compounds, which were near 28% of everything screened.

SMILES	CYP2C19 activ	CYP2C9 inh	D1 allo mod	hDAT+cocaine	CYP2C19 inh	CYP2C9 act
COc1cccc(OCCSc2nnc3sc4ccccc4n23)c1	0	0	0	0	50	0
O=C(CSCc1c(Cl)cccc1Cl)Nc1ccccc1C(=O)N1CCOCC1	0	92	-	0	0	0
CCOC(=O)CCNC(C(=O)OCC)c1ccccc1 (stereo not drawn)	0	0	-	0	0	0
CCc1nnc(NC(=O)c2ccc3c(c2)C(=O)N(CC)C3=O)s1	-	-	-	0	-	-
CCNc1nc(NCC)nc(Nn2cnnc2)n1	0	0	0	0	0	0
CCc1nc(N)c(C#N)c(-c2ccc(O)c(OC)c2)c1C	0	0	-	0	53.2	0
COc1ccccc1CNC(=O)CN1C(=O)C(C)N(c2ccc(C)cc2)C1=O (stereo not drawn)	0	0	0	0	0	0
CCn1c(CNC(=O)c2cccc(C)c2)nnc1SCC(=O)NC1CCCCC1C (stereo not drawn)	0	0	-	0	0	0
Nn1c(-c2ccccc2Cl)nnc1-c1ccccc1Cl	-	-	-	0	-	-
CCOC(=O)c1ccc(NC(=O)N2CCN(CCc3ccccc3)CC2)cc1	0	66	0	0	0	0
COc1cccc(OCCn2ccnc2)c1	-	-	0	0	-	-
Cc1ccc2cccc(S(=O)(=O)N3CCN(c4cccc(Cl)c4)CC3)c2n1	0	0	0	0	92	0
Cn1nc(-c2ccc(Cl)cc2)c2cc(C(=O)N3CCOCC3)sc21	0	0	0	0	0	0
O=C(NCc1ccc(F)cc1)c1cnn2ccccc12	0	0	-	0	60	0
CCOc1ccc(CCNC(=O)COC(=O)c2ccco2)cc1OCC	0	68.7	-	0	51.9	0
Cc1cc(C(=O)OCC(=O)Nc2cc(S(=O)(=O)N3CCOCC3)ccc2Cl)c(C)o1	0	79.6	-	0	51.8	0
CCN(CC)C(=O)CSc1nnc(-c2ccccc2)n1N	0	0	0	0	0	0
COc1ccccc1NC(=O)c1ccc(-c2ccccc2F)o1	0	0	0	0	0	0
CCC1CCCCN1C(=O)CSc1nnc(CNC(=O)COc2ccc(Cl)cc2)o1 (stereo not drawn)	0	61.7	0	0	0	0
CCn1c(=O)c(C2=NS(=O)(=O)c3ccccc3N2)c(O)c2ccccc21	0	60.6	0	-	0	0
CCc1ccccc1S(=O)(=O)Cc1ccc(C(=O)NCc2ccc3c(c2)OCO3)o1	0	95	0	0	54	0
COc1ccc(C(=O)N/N=C/c2ccc3cccc(OCc4ccccc4)c3n2)cc1	0	0	-	0	0	0
COc1cccc(CNC(=O)C2CCCN(S(=O)(=O)c3cnc[nH]3)C2)c1 (stereo not drawn)	0	77	0	0	92	0
CCOc1ccccc1Oc1ccc(C(F)(F)F)cn1	0	0	-4	0	0	0
O=C(C1=C[C@@H](C2CCCCC2)C[C@@H](OCCCCO)O1)N1CCOCC1	-	-	-	0	-	-
SMILES	CYP2C19 activ	CYP2C9 inh	D1 allo mod	hDAT+cocaine	CYP2C19 inh	CYP2C9 act
COc1ccc(-c2cc(OC(=O)c3ccc(F)cc3)c3c(C)oc(C)c3c(=O)c2)cc1	0	55.9	-	0	0	0
COc1cc(OC)cc(C(C(=O)NC2CCCCC2)N(C(=O)c2ccno2)c2ccccc2)c1 (stereo not drawn)	-	-	-	0	-	-
Nc1nc(CN2CCN(Cc3ccccc3)CC2)nc(Nc2ccc3c(c2)OCCO3)n1	0	0	0	0	0	0
O=C1CC(c2ccccc2)CCc2sccc2N1 (stereo not drawn)	0	0	-	0	66	0
CC1(C)CC(=O)C(/C=N/n2cnc3ccccc3c2=O)=C(O)C1	0	0	0	0	0	0
COc1ccccc1NC(=O)CC1COc2ccccc2O1 (stereo not drawn)	0	0	-	0	64	0
C=CCc1cc(/C=N/NC(=O)CSc2nnc(CCCc3ccc(OC)cc3)o2)cc(OC)c1O	0	80.1	-	0	89.2	0
COC(=O)c1nn(C23CC4CC(CC(C4)C2)C3)c2c1C(=O)N(c1ccc(Br)cc1)C2=O	0	0	-	0	0	0
O=C1c2ccccc2C(=O)N1OCc1ccc(Cl)cc1	0	0	-	0	64	0
Cc1noc(/C=C/c2ccco2)c1S(=O)(=O)N1CCC(C(=O)N2CCc3ccccc3C2)CC1	0	73	-	-	0	0
COc1ccccc1CNC(=O)C(C)NS(=O)(=O)c1ccc(C)cc1 (stereo not drawn)	0	0	0	0	0	2.1
Cc1ccc(CSc2nnc(-c3ccncc3)n2CC2CCCO2)cc1 (stereo not drawn)	0	0	-	0	60	0
COc1cccc(C(=O)COC(=O)C(C)N2C(=O)C3C4C=CC(C4)C3C2=O)c1 (stereo not drawn)	0	0	-	0	0	0
Cc1cc2oc(C(=O)N(Cc3ccccc3)C3CCS(=O)(=O)C3)cc(=O)c2cc1Cl (stereo not drawn)	0	80	-	0	62	0
CCOC(=O)C1=C(CN2CCOCC2)NC(=O)NC1c1cc(C)ccc1C (stereo not drawn)	0	0	0	0	0	0
CCN(CC)CCCNC(=O)c1cc2c(-c3ccc(Cl)cc3)nn(C)c2s1	0	0	0	0	0	0
O=C1c2ccccc2C(=O)N1CCCCSc1nc2ccccc2o1	0	66.5	-	0	80.9	0
CC1CCCCN1C(=O)CN1C(=O)CN(C)C(=O)c2ccccc21 (stereo not drawn)	0	0	0	0	0	0
COc1cc(C[C@@H](CO)[C@H](CO)Cc2ccc(O)c(OC)c2)ccc1O	-	-	-	0	-	-
CS(=O)(=O)N(CCc1ccccc1)CC(=O)N1CCN(Cc2ccccc2)CC1	-	-	-	0	-	-
Cc1ccc2cccc(OC(=O)c3ccc4c(c3)OCCO4)c2n1	0	0	0	0	0	0
C[C@@H]1CCC[C@@]2(O[C@@H](CCO)C[C@@H](O)[C@@H]2O)O1	-	-	-	0	-	-
CCSc1ccccc1C(=O)NCCCn1ccnc1	0	63	0	0	92	0
COC(=O)C(NC(=O)c1ccccc1C)(Nc1ncc(S(=O)(=O)c2ccc([N+](=O)[O-])cc2)s1)C(F)(F)F (stereo not drawn)	0	60.4	-	0	0	0
COc1ccc(OC)c(S(=O)(=O)Nc2ccccc2C(F)(F)F)c1	-	-	0	0	-	-
SMILES	CYP2C19 activ	CYP2C9 inh	D1 allo mod	hDAT+cocaine	CYP2C19 inh	CYP2C9 act
Cc1ccc(NC(=O)c2ccc(-c3nn(C)c(=O)c4ccccc34)cc2)cc1	0	57.1	-	0	0	0
CCCn1c(=O)n(C)c(=O)c2c3oc(=O)c(NC(=O)c4ccc(F)cc4)cc3[nH]c21	-	-	0	-	-	-
COc1cccc(CN(CC2CCCO2)S(=O)(=O)c2ccc(S(=O)(=O)NCC3CCCO3)cc2)c1OC (stereo not drawn)	0	0	-	0	0	0
CCC(C)(C)NC(=O)C(c1ccc(OC)cc1)N(Cc1cccs1)C(=O)CCC(=O)Nc1cc(C)on1 (stereo not drawn)	-	-	-	0	-	-
CCN(CC)S(=O)(=O)c1cc(Br)ccc1OC	0	0	-	0	98	2.5
CCOC(=O)C1=C(O)/C(=C\c2cccc(OC)c2)N=C1C	0	0	-	0	65	0

Screening data as filed in PubChem BioAssay.
